Measured values reported in PubChem BioAssay (NCI).
The panel holds about 79,000 compounds, 15% with a hit somewhere; the sample as a whole holds those more often. Activity calls are given as the source filed them. Rule as the data show it: active = growth inhibition above about 70%; inactive = the rest.

Key:
[1] = NCI Yeast Anticancer Drug Screen. Data for the wt1 strain (AID 149);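 also: 0% = growth of vehicle-treated wt1 cultures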; settings: S. cerevisiae wt1 strain (SPY 50644) growth inhibition, active compounds read high
How it was run: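 Yeast wt1 strain exposed to compounds; growth inhibition measured relative to vehicle-treated controls.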

[2] = NCI Yeast Anticancer Drug Screen. Data for the rad50EPP+ strain (AID 151);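 also: 0% = growth of vehicle-treated control cultures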; settings: S. cerevisiae rad50 mutant strain, active compounds read high
How it was run: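 Measured: growth inhibition of rad50EPP+ yeast. Reference: vehicle-treated controls. Screen uses strains with defined genetic alterations in DNA damage repair or cell cycle control.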

[3] = NCI Yeast Anticancer Drug Screen. Data for the mgt1 strain (AID 153); settings: S. cerevisiae mgt1 mutant growth inhibition, active compounds read high
How it was run: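 Compounds were applied to mgt1 mutant yeast, and growth was then compared against vehicle-treated control cultures to give percent inhibition.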

[4] = NCI Yeast Anticancer Drug Screen. Data for the rad50 strain (AID 155);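 also: 0% = growth of vehicle-only cultures of the same strain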; settings: S. cerevisiae rad50 strain growth inhibition, active compounds read high
How it was run: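 Yeast carrying a defined DNA repair defect were exposed to test compounds, and growth was compared with vehicle-treated controls to give percent inhibition.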

[5] = NCI Yeast Anticancer Drug Screen. Data for the mec2-1 strain (AID 157); settings: S. cerevisiae mec2-1 strain, active compounds read high
How it was run: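 Compounds were applied to mec2-1 yeast cells. Their growth was then compared with that of vehicle-treated cultures to give growth inhibition.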

[6] = NCI Yeast Anticancer Drug Screen. Data for the rad14 strain (AID 159);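 also: 0% = growth of vehicle-treated control cultures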; settings: S. cerevisiae rad14 strain growth inhibition, active compounds read high
How it was run: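 Yeast cells carrying a defined DNA-repair defect were exposed to compounds, and growth inhibition was calculated relative to vehicle-treated control cultures.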

[7] = NCI Yeast Anticancer Drug Screen. Data for the sgs1 mgt1 strain (AID 161);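 also: 0% = growth of cultures given vehicle only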; settings: S. cerevisiae sgs1 mgt1 strain, active compounds read high
How it was run: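 This yeast growth screen uses a strain with defined DNA-repair lesions; compound-treated growth is compared with vehicle-treated growth.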

[8] = NCI Yeast Anticancer Drug Screen. Data for the CLN2oe strain (AID 163);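 also: 0% = growth of vehicle-only control cultures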; settings: S. cerevisiae CLN2oe strain, active compounds read high
How it was run: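 Cells of an engineered yeast line with disturbed cell-cycle regulation are treated with compound. Inhibition of growth is then calculated relative to the vehicle-treated reference.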

[9] = NCI Yeast Anticancer Drug Screen. Data for the cln2 rad14 strain (AID 165);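 also: 0% = growth equal to vehicle treated cultures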; settings: S. cerevisiae cln2 rad14 strain, active compounds read high
How it was run: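 Strain: cln2 rad14 yeast, altered in cell cycle control and DNA damage repair. Read-out: growth inhibition vs vehicle.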

[10] = NCI Yeast Anticancer Drug Screen. Data for the bub3 strain (AID 167); settings: S. cerevisiae bub3 mutant strain, active compounds read high
How it was run: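 Compounds were applied to a genetically altered yeast strain carrying a cell-cycle control defect. Growth inhibition was scored against vehicle-treated controls.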

[11] = NCI Yeast Anticancer Drug Screen. Data for the wt2 strain (AID 169);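 also: 0% = growth of vehicle-treated yeast cultures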; settings: S. cerevisiae wt2 strain growth inhibition, active compounds read high
How it was run: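 Growth of compound-treated yeast is measured and expressed as inhibition relative to vehicle-only controls.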

[12] = NCI Yeast Anticancer Drug Screen. Data for the mlh1 strain (AID 171);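 also: 0% = growth of vehicle-treated control cultures of the same strain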; settings: S. cerevisiae mlh1 strain growth inhibition, active compounds read high
How it was run: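 Test agents were incubated with yeast bearing a defined DNA damage repair or cell cycle control alteration; values are growth inhibition normalised to vehicle-treated cultures.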

[13] = NCI Yeast Anticancer Drug Screen. Data for the sgs1 strain (AID 173);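 also: 0% = growth of vehicle-only control cultures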; settings: S. cerevisiae sgs1 mutant, active compounds read high
How it was run: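 Strain with an altered DNA repair or cell cycle pathway exposed to compound. Growth then measured. Value = inhibition versus vehicle control.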

[14] = NCI Yeast Anticancer Drug Screen. Data for the mlh1 rad18 strain (AID 175); settings: S. cerevisiae mlh1 rad18 strain growth inhibition, active compounds read high
How it was run: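 A repair-deficient yeast strain is exposed to test compound, and growth is scored relative to vehicle-treated controls.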

[15] = NCI Yeast Anticancer Drug Screen. Data for the rad18 strain (AID 177); settings: S. cerevisiae rad18 mutant growth inhibition, active compounds read high
How it was run: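 DNA-repair-defective yeast; compound treatment; growth inhibition scored against vehicle.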

[16] = NCI Yeast Anticancer Drug Screen. Data for the rad52 strain (AID 147);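 also: 0% = growth of vehicle-treated control cultures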; settings: S. cerevisiae rad52 mutant growth inhibition, active compounds read high
How it was run: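 Growth of repair-deficient yeast cells was compared between compound-treated and vehicle-treated cultures to give percent inhibition.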

[17] = at 5.0 µM (retest, dose inferred, filed as 0.5)
[18] = at 50.0 µM (retest, dose inferred, filed as 5.0)

Measured: growth inhibition

O=C1c2cccc3cc([N+](=O)[O-])cc(c23)C(=O)N1CCN1CCCC1
inactive: [1]; at 1.2 µM 8% | [1]; at 3.7 µM 8% | [1]; at 11.0 µM 0% | [1]; at 33.0 µM 3% | [1]; at 100.0 µM 25% | [2]; at 1.2 µM 13% | [2]; at 3.7 µM 23% | [2]; at 11.0 µM 39% | [3]; at 1.2 µM -6% | [3]; at 3.7 µM 10% | [3]; at 11.0 µM 8% | [3]; at 33.0 µM 7% | [3]; at 100.0 µM 44% | [4]; at 1.2 µM 16% | [4]; at 3.7 µM 48% | [4]; [17] 11% | [4]; at 11.0 µM 62% | [4]; at 50.0 µM 66.7% | [5]; at 1.2 µM 5% | [5]; at 3.7 µM 5% | [5]; [17] 11% | [5]; at 11.0 µM -3% | [5]; at 33.0 µM -4% | [5]; [18] 30% | [5]; at 50.0 µM 28.1% | [5]; at 100.0 µM 38% | [6]; at 1.2 µM 12% | [6]; at 3.7 µM 11% | [6]; at 11.0 µM 14% | [6]; at 33.0 µM 5% | [6]; at 100.0 µM 28% | [7]; [17] 8% | [7]; [18] 12% | [7]; at 50.0 µM -14.2% | [8]; at 1.2 µM 7% | [8]; at 3.7 µM 25% | [8]; at 11.0 µM 25% | [8]; at 33.0 µM 39% | [8]; at 100.0 µM 61% | [9]; [17] 9% | [9]; [18] 36% | [9]; at 50.0 µM -15.8% | [10]; at 1.2 µM 9% | [10]; at 3.7 µM 20% | [10]; [17] 9% | [10]; at 11.0 µM 13% | [10]; at 33.0 µM 17% | [10]; [18] 12% | [10]; at 50.0 µM -11.2% | [10]; at 100.0 µM 35% | [11]; at 1.2 µM -11% | [11]; at 3.7 µM 0% | [11]; at 11.0 µM 12% | [11]; at 33.0 µM 7% | [11]; at 100.0 µM 19% | [12]; at 1.2 µM 0% | [12]; at 3.7 µM 20% | [12]; at 11.0 µM -4% | [12]; at 33.0 µM 18% | [12]; at 100.0 µM 39% | [13]; at 1.2 µM 0% | [13]; at 3.7 µM 0% | [13]; at 11.0 µM 2% | [13]; at 33.0 µM 19% | [13]; at 100.0 µM 50% | [14]; [17] 3% | [14]; [18] 18% | [14]; at 50.0 µM -41.9% | [15]; at 1.2 µM 24% | [15]; at 3.7 µM 23% | [15]; at 11.0 µM 33% | [15]; at 33.0 µM 15%
active: [2]; at 33.0 µM 73% | [2]; at 100.0 µM 83% | [4]; at 33.0 µM 88% | [4]; [18] 95% | [4]; at 100.0 µM 91% | [15]; at 100.0 µM 73%

O=c1[nH]cc(/C=N\Nc2ccccc2)c(=O)[nH]1
active: [9]; at 50.0 µM 73.8% | [10]; at 50.0 µM 82.9% | [14]; [18] 81% | [14]; at 50.0 µM 84.5%
inactive: [16]; at 1.2 µM 1% | [16]; at 3.7 µM 6% | [16]; at 11.0 µM 36% | [16]; at 33.0 µM 56% | [16]; at 100.0 µM 63% | [2]; at 1.2 µM 2% | [2]; at 3.7 µM 7% | [2]; at 11.0 µM 28% | [2]; at 33.0 µM 43% | [2]; at 100.0 µM 42% | [3]; at 1.2 µM 3% | [3]; at 3.7 µM -2% | [3]; at 11.0 µM 21% | [3]; at 33.0 µM 31% | [3]; at 100.0 µM 46% | [5]; at 1.2 µM 0% | [5]; at 3.7 µM -2% | [5]; [17] -3% | [5]; at 11.0 µM 27% | [5]; at 33.0 µM 31% | [5]; [18] 15% | [5]; at 50.0 µM 52.4% | [5]; at 100.0 µM 21% | [6]; at 1.2 µM -1% | [6]; at 3.7 µM 1% | [6]; at 11.0 µM 12% | [6]; at 33.0 µM 15% | [6]; at 100.0 µM 10% | [7]; [17] -1% | [7]; [18] 67% | [7]; at 50.0 µM 60.9% | [9]; [17] -29% | [9]; [18] 29% | [10]; at 1.2 µM 9% | [10]; at 3.7 µM 1% | [10]; [17] 7% | [10]; at 11.0 µM 27% | [10]; at 33.0 µM 39% | [10]; [18] 50% | [10]; at 100.0 µM 40% | [11]; at 1.2 µM 0% | [11]; at 3.7 µM 8% | [11]; at 11.0 µM 51% | [11]; at 33.0 µM 57% | [11]; at 100.0 µM 55% | [12]; at 1.2 µM -3% | [12]; at 3.7 µM 5% | [12]; at 11.0 µM 17% | [12]; at 33.0 µM 28% | [12]; at 100.0 µM 39% | [13]; at 1.2 µM 3% | [13]; at 3.7 µM 8% | [13]; at 11.0 µM 41% | [13]; at 33.0 µM 62% | [13]; at 100.0 µM 66% | [14]; [17] -3%
